Screening data from PubChem BioAssay.
Rows were chosen to be rich in hits. Some 9.4% of all compounds tested hit in one or more screens of this group.
ELG1 repair inh = ELG1-dependent DNA repair inhibition; HEK293T ELG1-luciferase reporter, luminescence, 16 h; DNA damage induced by 5-fluorouridine; Potency, µM (highest dose often 46.1 µM), without a hit: top-dose activity change, negative = inhibition, hits mostly inhibitors; 330,000 tested, 2.3% active; also: % is scaled to controls: 0 for no effect and ±100 for the full control effect; nearly all actives have a fitted effect of over 55% in size
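DMSO vehicle served as the neutral condition. Each well held 2,000 cells given 5-fluorouridine plus compound; after 16 hr at 37 °C/5% CO2, ONE-Glo was added and luciferase measured 30 min later.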
NPC1 promoter act = NPC1 promoter activation; Potency, µM (highest dose often 9.22 µM), for inactives: top-dose activation, hits mostly activators; Huh7 NPC1 promoter luciferase reporter, 24 h; 320,000 tested, 2.4% active; also: % of control where 0% means no effect; nearly all actives have a fitted effect of over 60% in size
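Luminescence from an NPC1 promoter-driven luciferase reporter in stably transfected Huh7 cells was measured after 24 h compound treatment at 37 °C, followed by 10 min ambient incubation with luciferase detection reagent.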
FLuc counter = firefly luciferase modulation, counter-screen for miR-21 project; P08659; purified FLuc, Km substrates, luminescence inhibition; Potency, µM (titrated, usually from 57.5 µM), for inactives: top-dose activity change, negative = inhibition, hits mostly inhibitors; 360,000 tested, 6.9% active; AID 588342;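 also: plate controls were vehicle for no effect and reference inhibitor for full effect; nearly all actives have a fitted effect of over 55% in size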
Target sequence (P08659 whole entry, looked up): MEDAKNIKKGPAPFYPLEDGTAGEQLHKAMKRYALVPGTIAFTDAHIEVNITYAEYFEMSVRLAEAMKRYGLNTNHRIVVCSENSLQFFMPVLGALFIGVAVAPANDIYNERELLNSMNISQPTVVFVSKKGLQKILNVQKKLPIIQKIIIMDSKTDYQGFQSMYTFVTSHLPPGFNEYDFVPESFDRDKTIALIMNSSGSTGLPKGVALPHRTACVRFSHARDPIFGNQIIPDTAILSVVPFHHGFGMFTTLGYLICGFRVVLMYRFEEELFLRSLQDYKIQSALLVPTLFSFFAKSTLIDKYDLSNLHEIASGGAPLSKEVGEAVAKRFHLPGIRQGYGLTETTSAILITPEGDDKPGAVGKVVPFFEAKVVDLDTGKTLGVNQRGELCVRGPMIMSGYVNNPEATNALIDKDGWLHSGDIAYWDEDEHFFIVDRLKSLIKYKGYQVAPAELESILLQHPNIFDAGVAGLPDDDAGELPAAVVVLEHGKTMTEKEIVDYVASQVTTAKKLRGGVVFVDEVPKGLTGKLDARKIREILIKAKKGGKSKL
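Purified P. pyralis luciferase, 10 nM final, with Km-level 10 uM D-luciferin and 10 uM ATP in 50 mM Tris acetate pH 7.5, 10 mM Mg acetate, 0.01% Tween-20, 0.05% BSA; 6-point qHTS titration about 60 µM downward; luminescence read.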
Rab9 promoter act = activators of Rab9 promoter; 320,000 tested, 2.8% active; Potency, µM (top dose mostly 9.22 µM), for the others: at the top dose activation, negative = inhibition, usual class: activators; AID 485297; Huh7 Rab9 promoter-luciferase reporter, luminescence, 24 h; also: % of control where 0% means no effect; nearly all actives have a fitted effect of over 60% in size
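Cell-based reporter: Huh7 stable for Rab9 promoter-driven luciferase, plated in reduced-serum medium with 10% FBS at 1500 cells/well, compound-treated 24 h at 37 °C, luminescence read after 10 min reagent.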
SMN2 splice up = increases expression of the SMN2 splice variant | HEK293 SMN2-luciferase splicing reporter, luminescence, 30-36 h | Potency, µM (series often up to 46.1 µM), without a hit: top-dose activity change, positive = activation, usual class: activators | 210,000 tested, 2.8% active; also: % of control where 0% means no effect; nearly all actives have a fitted effect of over 55% in size
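qHTS luciferase splicing reporter: luminescence rises when SMN2 exon 7 is included in transfected HEK293 cells. Compound exposure lasted 30-36 h at 37C, with 4.5 mM final sodium butyrate as control, followed by a ONE-Glo read.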
ELG1 genotoxic = induces genotoxicity in HEK293T cells with luciferase-tagged ELG1; 330,000 tested, 1.3% active; Potency, µM (highest dose often 46 µM), for the others: top-dose activity change, positive = activation, usual class: activators; HEK293T ELG1-luciferase reporter, luminescence, 16 h; also: % of control where 0% means no effect; nearly all actives have a fitted effect of over 60% in size
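Cells (2,000/well) expressing the ELG1-luciferase fusion are dosed by pin tool and kept 16 hr at 37 °C, 5% CO2. Signal comes from ONE-Glo luciferase reagent after 30 min at room temperature.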
The depositor's hits bear a star; ? = inconclusive; . = not tested or not shown; [ ] = another dose, or the depositor's remark. Calls follow the shape of the dose curve; as a rule, active = well fitted curve in the direction sought with a large enough effect; inconclusive = small, poorly fitted or top-dose-only effect, or another doubt; inactive = no such curve, though single readings can be large; an effect the other way counts as inactive or inconclusive. Potency is read from the fitted curve at half-maximal effect.

SMILES | ELG1 repair inh | NPC1 promoter act | FLuc counter | Rab9 promoter act | SMN2 splice up | ELG1 genotoxic
O=C(Oc1ccc(-c2csnn2)cc1)c1cccs1 | 1.2% | -1.8% | 2.39µM* | 7.4% | . | -4.6%
O=C(O)CNC(=O)[C@@H](CS)Cc1ccccc1 | . | . | . | . | 6.3%[20.6 µM] | .
COc1cc(/C=N/NC(=O)c2nnn(-c3nonc3N)c2-c2cccs2)ccc1O | -6.9% | -0.7% | ? | 2.4% | . | -11.2%
CCOc1cc(CNC(=O)Cn2ncn3c(cc4cc(F)ccc43)c2=O)cc(OCC)c1OCC | . | . | 2.0% | . | 1.9% | .
O=c1[nH]c2ccccc2c(O)c1O | 3.26µM* | 0.7% | ? | -0.4% | 3.7% | -9.5%
CN=CC1=C(O)c2ccccc2C1=O | 18.2% | 3.8% | 2.9% | 0.4% | 17.3% | 11.2%
Cc1n[nH]c(=O)n1-c1ccc(OCc2ccccc2)cc1 | ? | ? | 21.3µM* | 2.82µM* | . | ?
COc1ccccc1/C=C/C(=O)Nc1cccnc1 | -4.8% | ? | ? | ? | . | ?
Cc1nn(C)c(C)c1S(=O)(=O)N1CCC(C(=O)NC2CCCc3ccccc32)CC1 (stereo unspecified) | -11.1% | -1.5% | 1.7% | 3.5% | -2.3% | -3.2%
OCCNc1ncnc2ccc(Br)cc12 | 9.2µM* | 15.8% | -1.0% | 1.7% | . | -7.2%
Cc1ccc(OCCNC(=O)c2ccc(COc3ccccc3)o2)cc1 | 1.8% | -2.1% | -7.8% | 1.3% | . | 8.3%
CCOc1ccc(NC(=O)CSc2nc(-c3cccc(Cl)c3)nc3c2Cc2c(CO)cnc(C)c2O3)cc1 | . | . | -4.9% | . | . | .
CCOC(=O)c1sc(=NC(=O)c2cccc(OC)c2)n(C)c1C | ? | 3.55µM* | ? | 1.58µM* | . | 14.7%
CCOC(=O)/C(C#N)=C\c1ccc(CC)s1 | ? | 24.7% | 10.7µM* | -10.6% | -8.5% | ?
Cc1ccc2oc(-c3cccc(NC(=O)Cn4cnc5c(=O)n(C)c(=O)n(C)c54)c3)nc2c1 | ? | 12.7% | 3.79µM* | 18.2% | -25.8% | 16.9%
c1cc(-c2nc3cc(Cc4ccc5oc(-c6ccncc6)nc5c4)ccc3o2)ccn1 | 3.9% | -1.4% | -4.2%[2.3 µM] | 0.1% | -0.7% | 2.2%
Cc1ccc(C(=O)C[n+]2cc(-c3ccc(C)cc3)n3c2CCCCC3)cc1 | 16.4µM* | -39.0% | -3.2% | -27.5% | -67.0% | -7.7%
CCN1C/C(=C/c2sccc2C)c2nc3ccccc3c(C(=O)O)c2C1 | 18.8% | 5.8% | ? | 0.3% | . | 0.1%
CCN1CCN(Cc2ccc(NC(=O)Nc3ccc(SC)cc3)cc2)CC1 | ? | 29.2% | 16.9µM* | ? | ? | ?
N#CC1=C(N)Oc2n[nH]c(-c3ccccc3)c2C1c1cccnc1 (stereo unspecified) | 21.1% | 3.1% | 4.7% | 12.6% | 3.55µM* | 0.4%
COc1cc(OC)c(-c2nc3ccccc3s2)cc1OC | ? | 9.9% | 12µM* | 8.9% | . | -3.8%
CC(=O)c1ccc(-c2cccc(-c3nc4ccccn4c3NC3CCCCC3)c2)cc1 | 3.55µM* | -0.2% | -3.8% | -4.1% | . | -11.4%
O=C(N/N=C/c1ccco1)c1cccc(N2CCCC2=O)c1 | ? | 11.6% | 19µM* | 22.5% | ? | 17.7%
CN1CCN(C(=O)c2cc(COc3ccccc3)on2)[C@@H](c2ccccc2)C1 | ? | 3.55µM* | 9.53µM* | 2µM* | . | 13µM*
Cc1ccc(NC(=O)Cn2c(-c3ccc4c(c3)OCO4)cn(-c3ccccc3)c2=O)cc1 | . | . | 12µM* | . | ? | .
CCN(CC)c1ccc(C(=O)NCc2ccc3c(c2)CCN3C(=O)c2ccc(F)cc2)cc1 | . | . | -15.6% | . | . | .
Cc1ccc(NC(=O)Cn2c(=O)n(CCC(=O)NCc3ccccc3Cl)c(=O)c3ccccc32)cc1 | . | . | -1.6% | . | 20.2% | .
CC(C)c1ccc(Cc2cn3cc(-c4cc5ccccc5oc4=O)nc3s2)cc1 | . | . | -17.1% | . | -25.4% | .
Cc1ccc(C(=O)COC(=O)c2ccc(Cl)c(N)c2)s1 | ? | ? | 1.35µM* | 3.16µM* | . | 13.8%
